# Measured values published in PubChem BioAssay AID441 (NMMLSC, 2006).
# About 70 (0.3%) of roughly 24,000 compounds were called active. The sample holds actives, similar compounds and a random draw of the others, so the mix is not that of the screen. Rule as the data show it: active = inhibition above about 30%; inconclusive = no clear call, values can overlap the other calls; inactive = below that.
# Target: N-formyl peptide receptor 2 (Homo sapiens) (UniProt P25090)
# Experiment: small molecules displacing FPRL1 fluorescent ligand – cell-based, FPR counter-screen, flow cytometry, primary screen (AID 441);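 also: 0% = buffer alone and 100% = receptor blocker peptide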
# Details: FPRL1-expressing cells, fluorescent ligand binding inhibition, active compounds read high, concentration not given here
# N-formyl peptide receptor 2 (Homo sapiens), sequence (P25090 whole entry, looked up): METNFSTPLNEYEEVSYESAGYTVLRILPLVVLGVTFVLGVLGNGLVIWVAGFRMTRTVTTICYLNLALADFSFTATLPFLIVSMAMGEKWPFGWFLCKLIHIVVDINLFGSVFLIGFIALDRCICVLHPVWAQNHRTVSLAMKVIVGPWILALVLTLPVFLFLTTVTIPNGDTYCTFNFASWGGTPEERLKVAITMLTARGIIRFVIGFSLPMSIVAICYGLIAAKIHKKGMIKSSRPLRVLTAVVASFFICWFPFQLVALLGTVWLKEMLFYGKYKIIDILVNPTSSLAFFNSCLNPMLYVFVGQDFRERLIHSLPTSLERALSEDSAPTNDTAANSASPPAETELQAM
row,SMILES,inhibition
1,CC1Cc2cc(/C(O)=C3\C(=O)C(=O)N(CCN4CCOCC4)C3c3ccccc3F)ccc2O1 (centres undefined),30.8% (active)
2,CCOC(=O)C1CCN(C(=O)C2CCN(S(=O)(=O)c3c(C)noc3C)CC2)CC1,10.6% (inactive)
3,C[N+](C)(C)CCOP(=O)([O-])OC[C@H](O)CO,5.6% (inactive)
4,CCOc1ccccc1NC(=O)c1cc(S(=O)(=O)N2CCC3(CC2)OCCO3)ccc1F,-14.8% (inactive)
5,Cc1c(C(=O)Nc2ccccc2Cl)oc2ccc(S(=O)(=O)N3CCC4(CC3)OCCO4)cc12,-12.5% (inactive)
6,CN(C)/C=C1\C=C(c2ccccc2)OC1=O,-0.8% (inactive)
7,CCOC(=O)c1cc2cc(-c3c(C(=O)OCC)oc4cc(O)cc(O)c4c3=O)ccc2o1,1.4% (inactive)
8,Clc1ccc(Cc2nn3c(-c4ccncc4)nnc3s2)cc1,54.5% (active)
9,CCCCN(CC)C(=O)CN(C)S(=O)(=O)c1cccc2nsnc12,1% (inactive)
10,COC(=O)c1ccc(CN(c2ccccc2OC)S(=O)(=O)c2cccs2)o1,-4.4% (inactive)
11,Nc1scc(-c2ccncc2)c1Cl,-8.7% (inactive)
12,CC1CCC(NS(=O)(=O)c2ccc3c(c2)n(C)c(=O)c(=O)n3C)CC1 (centres undefined),-4.7% (inactive)
13,CCOC(=O)C1C(=O)C=C(c2ccc(OC)cc2)CC1c1ccco1 (centres undefined),-6.4% (inactive)
14,COc1ccc(OC)c(NC(=O)CC(Cc2ccccc2OC)C(=O)O)c1 (centres undefined),9.6% (inactive)
15,O=C(COC(=O)C12CC3CC(CC(C3)C1)C2)NCc1ccco1,0.4% (inactive)
16,CCOc1cccc(/C(O)=C2/C(=O)C(=O)N(CCOC)C2c2ccncc2)c1 (centres undefined),-3.8% (inactive)
17,CC1=C(C(=O)Nc2ccccc2)C(c2cccs2)C(C#N)=C(SCC#N)N1 (centres undefined),-2.4% (inactive)
18,O=C(CCN1C(=O)c2ccncc2C1=O)Nc1ccc2c(c1)OCCO2,9.6% (inactive)
19,CCOC(=O)C1CCCN(Cc2nc(N)nc(Nc3ccc(C)cc3)n2)C1 (centres undefined),-0.4% (inactive)
20,CCOC(=O)c1[nH]c2c(c1C)C(=O)CC(c1ccc(N(C)C)cc1)C2 (centres undefined),-0.6% (inactive)
21,Cc1noc(C)c1S(=O)(=O)NCCc1ccc(S(N)(=O)=O)cc1,3% (inactive)
22,CCOC(=O)c1oc2c(CN3CCN(C)CC3)c(O)ccc2c(=O)c1-c1ccc(Br)cc1,-3% (inactive)
23,Cc1cccc(NC(=O)CN2CCCN(S(=O)(=O)c3ccc(Br)s3)CC2)c1,6.3% (inactive)
24,COCCN1C(=O)c2oc3c(C)cc(C)cc3c(=O)c2C1c1cccc(O)c1 (centres undefined),-10.9% (inactive)

row,SMILES,inhibition
1,COc1cc2ccccc2cc1C(=O)Nc1ccc(S(=O)(=O)Nc2cc(C)on2)cc1,1.4% (inactive)
2,CCCn1cc(SCC(N)=O)c2ccccc21,0.9% (inactive)
3,Cc1ccc(S(=O)(=O)n2nc(OC(=O)C(C)(C)C)cc2N)cc1,-2.2% (inactive)
4,O=C(Nc1cccc(OCC(=O)N2CCOCC2)c1)C1CCCCC1,-0.9% (inactive)
5,CC(=O)NC1CC2CCCC(C1)N2CC(=O)Nc1ccccc1 (centres undefined),2.2% (inactive)
6,O=C(NCc1ccco1)c1cccn2c(=O)c3cc(Br)ccc3nc12,-9.9% (inactive)
7,COc1ccc(NS(=O)(=O)c2ccc(NC(C)=O)cc2)cc1OC,6% (inactive)
8,CCOc1ccc(C(CC(=O)O)NC(=O)COc2ccccc2)cc1 (centres undefined),0.6% (inactive)
9,CCN(CCCNC(=O)C1CCN(S(=O)(=O)c2cnc[nH]2)CC1)c1ccccc1,-1.3% (inactive)
10,O=C1CC(c2ccccc2)CC(O)=C1C=NCCN1CCOCC1 (centres undefined),1.2% (inactive)
11,Cc1cc(N2C(=O)C(=O)/C(=C(/O)c3ccccc3)C2c2cccc(Br)c2)no1 (centres undefined),-8.1% (inactive)
12,Cc1cccc(N2C(=O)SC(N(CC(=O)O)c3cccc(C)c3)C2=O)c1 (centres undefined),0.6% (inactive)
13,COc1ccccc1N1CCN(c2nc3ccccc3n3nnnc23)CC1,-3.6% (inactive)
14,CC1(C)CC(O)C(CCC(O)c2ccccc2)C(C)(C)N1 (centres undefined),6.7% (inactive)
15,CC(NC(=O)COc1ccccc1)C(=O)NC1=NCCS1 (centres undefined),5.2% (inactive)
16,CCC1=C(C(=O)OC)C(c2cc(OC)ccc2OC)C(C#N)=C(N)O1 (centres undefined),-1.1% (inactive)
17,Cc1ccccc1CSc1nnc(Cn2c(=O)sc3ccccc32)n1C,5.5% (inactive)
18,CCN1CCN(c2ncnc3c2oc2nc(C)c4c(c23)CC(C)(C)OC4)CC1,1.2% (inactive)
19,COc1ccc(-c2noc(-c3cccc(OC)c3OC)n2)cc1OC,-2.6% (inactive)
20,O=C(O)Cc1ccc(NC(=O)C2CCCCC2C(=O)O)cc1 (centres undefined),-3.1% (inactive)
21,Clc1ccc(Cn2ncc3c(NCc4cccnc4)ncnc32)cc1,-5.1% (inactive)
22,CCOC(=O)CNC(=O)CN1C(=O)CCSc2ccccc21,-6.4% (inactive)
23,CN(C)S(=O)(=O)c1ccc(Oc2ccc(S(=O)(=O)N(C)C)cc2)cc1,0.3% (inactive)
24,Cc1nnc(SCC(=O)N(C(C)C)C(C)C)nc1C,-5.7% (inactive)

row,SMILES,inhibition
1,CCCSc1nc2c(c(=O)[nH]c(=O)n2C)n1CCc1ccccc1,0.6% (inactive)
2,CCOc1cccc(-c2nnc3sc(COc4ccc(OC)cc4)nn23)c1,-1% (inactive)
3,N#CCCN1CCN(S(=O)(=O)c2ccc(S(=O)(=O)N3CCCC3)cc2)CC1,1.9% (inactive)
4,COCCCN(C(=O)Cn1ncc2c(=O)oc3ccc(C)cc3c21)C(C)c1ccncc1 (centres undefined),-4.1% (inactive)
5,CC(=O)c1c(C)c[nH]c1C,6% (inactive)
6,Cc1cccc(Nc2ccccc2C(=O)NCc2ccco2)c1C,34.3% (active)
7,CCOC(=O)c1cccc(NC(=O)CN(c2ccc(C)cc2)S(=O)(=O)c2c(C)noc2C)c1,-3% (inactive)
8,CCOC(=O)c1cn(CC(=O)Nc2ccc(C(C)C)cc2)nn1,1.8% (inactive)
9,CCOC(=O)c1ccn(-c2nc(-c3ccco3)cc(C(F)(F)F)n2)n1,2.5% (inactive)
10,CC1C=CCC2C(=O)N(c3cccc(C(=O)N4CCCCCC4)c3)C(=O)C12 (centres undefined),-6.5% (inactive)
11,Cc1ccc(NC(=O)CN(C)S(=O)(=O)c2cnc[nH]2)cc1C,-2.5% (inactive)
12,COc1ccc(CC(=O)Nc2ccc(-c3nnc(-c4ccc(C)cc4)o3)cc2)cc1,51.1% (active)
13,COCCCNC(=O)c1ccc2c(c1)ncn2-c1ccccc1OC,0.4% (inactive)
14,COc1ccccc1CNC(=O)Cn1cc2c(n1)CCCC2,-1.9% (inactive)
15,O=C(Cn1cnc2c(nnn2Cc2ccc(F)cc2)c1=O)NCc1ccc2c(c1)OCO2,-2.3% (inactive)
16,Fc1ccccc1C(c1nnnn1Cc1ccc2c(c1)OCO2)N1CCN(Cc2ccccc2)CC1 (centres undefined),10.3% (inactive)
17,CC(=O)N(CC1CCCO1)C1(C(=O)NC2CCCC2)CCCCC1 (centres undefined),4% (inactive)
18,Cc1cc(C)c(C#N)c(SCc2[nH]nc3c2C(c2ccccc2)C(C#N)=C(N)O3)n1 (centres undefined),-9.6% (inactive)
19,COc1ccc(/C(O)=C2\C(=O)C(=O)N(Cc3ccco3)C2c2ccc(OC)cc2OC)cc1 (centres undefined),26.8% (inactive)
20,CCOC(=O)c1cnc(-n2nc(C)cc2C)nc1Nc1cccc(C(C)=O)c1,9% (inactive)
21,Cc1cc(C)c2c(n1)nn1c(N3CCOCC3)cc(C)nc21,-1.1% (inactive)
22,CC1CN(C(=O)c2ccc3c(c2)OCO3)OC(c2ccccc2)O1 (centres undefined),5.6% (inactive)
23,Cc1ncn(C23CC4CC(CC(O)(C4)C2)C3)n1,8.2% (inactive)
24,CCCCOc1ccc(C(=O)NCc2ccco2)cc1,-9.3% (inactive)

row,SMILES,inhibition
1,Cc1nc2ccc(S(=O)(=O)NCC(=O)O)cc2s1,6.9% (inactive)
2,CC(=O)Nc1ccc(-c2cn3cccnc3n2)cc1,2.3% (inactive)
3,Cc1cc(C)cc(N(CC(=O)NCC2CCCO2)S(=O)(=O)c2c(C)noc2C)c1 (centres undefined),3.6% (inactive)
4,O=C(CCN1C(=O)c2ccccc2C1=O)NCCN1CCOCC1,3.1% (inactive)
5,CCCCOC(=O)Nc1nccs1,-2.9% (inactive)
6,O=c1c2ccccc2[nH]c(=S)n1CCN1CCC(=C(c2ccc(F)cc2)c2ccc(F)cc2)CC1,-11% (inactive)
7,CCOC(=O)N1CCN(C(=O)c2ccc3nc4cc(Cl)ccc4c(=O)n3c2)CC1,-10% (inactive)
8,O=C(CC(NCCN1CCOCC1)C(=O)O)Nc1cccc(Cl)c1 (centres undefined),4.9% (inactive)
9,O=C(C1=C(O)C(=O)N(Cc2ccccc2)C1c1cccnc1)c1ccco1 (centres undefined),1.3% (inactive)
10,CCOc1ccc(NC(=O)CCS(=O)(=O)c2cccc3nsnc23)cc1,-3.1% (inactive)
11,Cc1ccccc1-n1nnc2c(=O)oc3ccccc3c21,-2.1% (inactive)
12,Cc1cc(N2C(=O)C(=O)/C(=C(/O)c3ccc(Cl)cc3)C2c2cccc(Br)c2)no1 (centres undefined),-2.5% (inactive)
13,Cc1ccc2cc3cc(C(=O)N4CCCCCC4)oc3nc2c1,3.2% (inactive)
14,CCCN(CCC)CCNC(=O)c1cc2c(C)nc3ccccc3c2o1,4.8% (inactive)
15,Cn1c(CNC(=O)C(C)(C)C)nc2ccccc21,-0.3% (inactive)
16,CCN(CC)C(=O)CCC(=O)Nc1ccc(C(=O)OC)cc1,4.2% (inactive)
17,COc1ccc(CCNC(=O)CSc2nnc(CNC(=O)c3cccs3)o2)cc1OC,1.2% (inactive)
18,COc1ccc(NC(=O)CCNC(=O)Cn2ccc3ccccc3c2=O)c(OC)c1,-0.5% (inactive)
19,CC1=Nn2c(nnc2-c2ccccc2)SC1,4.7% (inactive)
20,CCOC(=O)Nc1ccccc1N1C(=O)c2ccccc2C1=O,-0.1% (inactive)
21,CC(C)C[C@H](NC(=O)Nc1cccc(C(F)(F)F)c1)C(=O)O,2.8% (inactive)
22,Cc1cccc(NC(=O)CSc2nnc(NC(=O)CN3CCOCC3)s2)c1,8.7% (inactive)
